RORg inh: inhibitors of mouse ROR gamma transcriptional activity. P51450. Drosophila S2 Gal4-RORgamma UAS-luciferase reporter, 20 h. Potency, µM (highest dose often 53.6 µM), usual class: inhibitors. 310,000 tested, 5.4% active. AID 2551; also: nearly all actives have a fitted effect of over 60% in size
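In this cell-based reporter format, copper sulfate (700 uM final) drives Gal4–ROR gamma fusion expression from a metallothionein promoter in Drosophila Schneider cells; compounds preincubated 1 hr, reporter read after 20 hr at ambient temperature.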
B2AR arrestin: recruits beta-arrestin to the human beta2-adrenergic receptor; P07550; beta-arrestin recruitment to beta2AR, cell-based reporter; Potency, µM (titrated, usually from 46.1 µM), usual class: activators; 330,000 tested, 0.02% active; AID 492947; also: nearly all actives have a fitted effect of over 65% in size
Target sequence (P07550 whole entry, looked up): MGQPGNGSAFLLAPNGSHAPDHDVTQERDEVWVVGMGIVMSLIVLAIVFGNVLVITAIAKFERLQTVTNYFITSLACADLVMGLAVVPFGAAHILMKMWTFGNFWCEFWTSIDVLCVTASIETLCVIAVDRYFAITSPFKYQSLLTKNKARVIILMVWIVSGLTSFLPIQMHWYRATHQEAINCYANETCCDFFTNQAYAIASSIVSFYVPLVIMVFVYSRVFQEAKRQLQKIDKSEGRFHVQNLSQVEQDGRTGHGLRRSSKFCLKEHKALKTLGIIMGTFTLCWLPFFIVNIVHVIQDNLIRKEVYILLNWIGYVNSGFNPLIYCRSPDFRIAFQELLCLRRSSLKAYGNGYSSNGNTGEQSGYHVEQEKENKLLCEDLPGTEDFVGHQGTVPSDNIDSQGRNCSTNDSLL
NPSR antagonist: antagonists of human neuropeptide S receptor cAMP signaling. CHO-NPSR cells, cAMP TR-FRET, antagonist mode. Potency, µM (titrated, usually from 38.3 µM), actives largely listed as inhibitors. 220,000 tested, 1% active. AID 1461; also: nearly all actives have a fitted effect of over 50% in size
VP16 counter: inhibits Gal4-VP16 luciferase reporter, ROR gamma counter-screen. Drosophila S2 Gal4-VP16 UAS-luciferase, luminescence, 20 h. Potency, µM (series often up to 53.6 µM), usual class: inhibitors. 310,000 tested, 3.5% active;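 also: Gal4-VP16 expression switched on by copper sulfate through the metallothionein promoter; nearly all actives have a fitted effect of over 50% in size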
A number is an active result; i = inactive; ? = inconclusive; nt = not tested or not shown; [ ] = another dose, or the depositor's remark. A selection: hits, their analogues and other compounds. The true share with any hit is near 5.7%. Calls follow the shape of the dose curve; as a rule, active = well fitted curve in the direction sought with a large enough effect; inconclusive = small, poorly fitted or top-dose-only effect, or another doubt; inactive = no such curve, though single readings can be large; an effect the other way counts as inactive or inconclusive.

SMILES | RORg inh | B2AR arrestin | NPSR antagonist | VP16 counter
COC(=O)/C=C\c1cc(O)ccc1O | 14µM | nt | nt | 11µM
c1ccc(-c2nc3ccccc3o2)nc1 | i | i | i | i
O=C1C[C@H](NC(=O)OCc2ccccc2)CO1 | nt | i | nt | nt
Cc1ccc(OCc2nc(-c3ccccn3)n[nH]2)cc1 | 3.16µM | i | i | 5.01µM
C(=N\Nc1ccccn1)/c1ccc(N2CCOCC2)cc1 | ? | i | i | i
C=C(CC(=O)OC)C[C@]1(CC(=O)OC)CC2(CC=C(C)C)C(=O)C(C(=O)c3ccccc3)=C(OC(=O)c3ccc(Br)cc3)C(CC=C(C)C)(C1)C2=O (some centres undefined) | i[10 µM] | nt | nt | i[10 µM]
CNC(=S)Nc1cc2oc3ccccc3c2cc1OC | 7.94µM | i | nt | 12.6µM
CCC1S/C(=N/N=C/c2cccs2)NC1=O (centres undefined) | 0.79µM | i | i | 4µM
COCCN(C(=O)COC(=O)c1c(NC(C)=O)sc(C)c1C)c1c(N)n(Cc2ccccc2)c(=O)[nH]c1=O | nt | i | nt | nt
COc1ccc(/C=N/n2c(-c3cccs3)n[nH]c2=S)cc1 | 2.82µM | i | i | ?
Cc1cccc(NC(=S)NC(=O)c2oc3ccccc3c2C)n1 | 8.91µM | i | nt | i
O=C(N/N=C/c1ccoc1)c1cccc([N+](=O)[O-])c1 | 11.2µM | i | nt | ?
COc1ccccc1-n1cc(-c2ccccc2)c2c(=S)nc[nH]c21 | 1µM | i | nt | 1µM
N#CC1=C(N)N2C(=C(C#N)C1c1ccccc1)Sc1ccccc12 (centres undefined) | i | i | i | i
CCCc1cc(C(=O)N/N=C/c2cccn2C)cs1 | 11µM | i | nt | 22µM
CCOc1ccccc1C(=O)Nc1ccc(S(=O)(=O)Nc2nccc(C)n2)cc1 | i | i | nt | i
COc1ccc(NC(=O)CN(c2ccc(C)cc2)S(=O)(=O)c2c(C)nn(C)c2C)cc1OC | 16µM | i | i | ?
CCCCNC(=S)N(C)/N=C/c1c(F)cccc1F | i | i | i | i
C=CCn1c(-c2ccncc2)n[nH]c1=S | 10µM | i | i | i
O=c1c2c(-c3ccccc3)csc2ncn1/N=C/c1cccc([N+](=O)[O-])c1O | 20µM | i | i | i
C=C(C)COc1ccc(-c2n[nH]c(C)c2-c2ccc(OC)c(OC)c2)c(O)c1 | 1.4µM | i | ? | 7.1µM
CC(C)(C)c1ccc(C(=O)N/N=C/c2ccccn2)cc1 | 1.4µM | i | nt | 4.5µM
O=C(c1ccc2c(=O)n(C3CCCC3)c(=S)[nH]c2c1)N1CCc2ccccc21 | 1µM | i | i | 3.16µM
O=C(COc1ccccc1Cl)NC(=S)N1CCc2ccccc21 | 0.71µM | i | i | 1.1µM
CCCCCCC(=O)N(O)C1CC(=O)N(c2ccc(C)cc2)C1=O (centres undefined) | 11µM | i | i | ?
SMILES | RORg inh | B2AR arrestin | NPSR antagonist | VP16 counter
Cc1cc(O)c(C=O)c2c1C(=O)Oc1c(COC(=O)/C=C/C(=O)O)c(O)c(C(=O)O)c(C)c1O2 | i | nt | nt | i
CCN(CC)S(=O)(=O)c1ccc(NC2=NS(=O)(=O)c3ccccc32)cc1 | i | i | i | i
Cc1cc(C(=O)Nc2cccc(C(=O)O)c2)c(C)o1 | ? | i | i | i
CC(Oc1ccc(Cl)cc1Cl)C(=O)Nc1ccncc1 (centres undefined) | i | i | i | 20µM
CNS(=O)(=O)c1cn(CC(=O)N(C)Cc2ccccc2)cc1S(=O)(=O)NC | i | i | nt | i
Cc1ccc(C)c(Oc2ncnc(N)c2[N+](=O)[O-])c1 | i | i | i | i
CC(=O)N[C@@H]1C(O[C@H]2O[C@H](C(=O)O)C(O)[C@H](O)[C@H]2O)[C@H](O)[C@@H](CO)O[C@H]1O[C@@H]1C(C(=O)O)O[C@@H](O[C@H]2[C@H](O)[C@@H](CO)OC(O)[C@@H]2NC(C)=O)[C@H](O)[C@H]1O (some centres undefined) | i | nt | nt | i
O=c1[nH]c(-c2ccccc2O)nc2ccccc12 | i | nt | nt | i
N#CC(C#N)=c1ccc2c(c1)NC1(CCCCC1)N=2 | ? | i | 10µM | ?
COCc1cc(S(=O)c2ccc(Cl)cc2)nc(C)n1 (centres undefined) | 4.47µM | i | i | ?
COc1ccc(-n2nnnc2S(=O)(=O)CC(=O)N2CCCCC2)cc1 | 2.8µM | i | i | 4.5µM
O=C1C(C2=NC(c3ccccn3)C3C(=O)N(c4ccc(OC(F)(F)F)cc4)C(=O)C23)=C(O)c2ccccc21 (centres undefined) | i | i | i | i
COc1cc(-c2nnc(NC(=O)c3ccc(S(=O)(=O)N4CCOCC4)cc3)o2)cc(OC)c1OC | ? | i | i | ?
N=C(N)c1ccc(N2CCN(C3CCN(CC(=O)O)CC3)CC2)cc1 | i | nt | nt | i
CC1CC(C)CN(S(=O)(=O)CCNC(=O)c2ccc3c(c2)OCO3)C1 (centres undefined) | nt | i | nt | nt
Cc1ccc(NC(=O)CCl)cc1S(=O)(=O)N1CCCCCC1 | 11.2µM | i | i | ?
COCCn1c(=O)c(-c2cccs2)nc2cnc(Oc3ccc(OC)cc3)nc21 | i | nt | nt | i
CCNC(=S)Nc1cc2oc3ccccc3c2cc1OC | i | i | nt | i
N#Cc1cccc(NC(=O)N2CC[C@@]3(CCCN(S(=O)(=O)c4ccccc4)C3)C2)c1 | i | nt | nt | i
Cc1cccc(C(C)C)c1NC(=O)COC(=O)CCN1C(=O)C2CC=CCC2C1=O (centres undefined) | i | i | nt | i
CC(c1ccccn1)N(Cc1ccco1)C(=S)Nc1cccc(F)c1 (centres undefined) | 12.6µM | i | i | ?
COc1cccc2sc(Nc3nc4ccc(NC(C)=O)cc4s3)nc12 | i | i | i | i
Cc1c(CCC(=O)O)c(=O)oc2cc(OCc3ccccc3Br)ccc12 | i | i | nt | 3.2µM
CCN1C(=O)[C@H]2[C@H]3[C@H](O)[C@H](O)C/C(=N/OC[C@@H](O)COCc4ccco4)[C@@H]3CC[C@@H]2C1=O | i[10 µM] | nt | nt | i[10 µM]
C=CCNC(=S)Nc1cc(C)ccn1 | 1µM | ? | i | 4µM
COc1cccc(/C=C2\SC(=S)N(CCCC(=O)Nc3cc(C)on3)C2=O)c1 | 2.82µM | i | nt | 1.41µM
Cc1[nH]c2ccccc2c1CCN(Cc1cccnc1)C(=S)Nc1ccc(F)cc1 | i | i | 7.94µM | i
O=[N+]([O-])c1ccccc1/C=N/NC1=NS(=O)(=O)c2ccccc21 | i | i | i | i
CCCCN(C(=O)c1cc(Cl)nc2ccccc12)c1c(N)n(CCCC)c(=O)[nH]c1=O | nt | i | nt | nt
Cc1ccc(SCC(c2ccccc2)N2CCN(CCc3ccccc3)CCC2=O)cc1 (centres undefined) | ? | nt | nt | i
